# Measurements from PMC7862700, “An all-to-all approach to the identification of sequence-specific readers for epigenetic DNA modifications on cytosine”.
# Experiments:
# Assay in all cases: DAPPL (digital affinity profiling via proximity ligation, sequencing); 10 mM Tris-HCl pH 7.5, 50 mM NaCl, 1 mM DTT, 4% glycerol, room temperature, 30 min; GST-TFs on glutathione beads, 16-mer random dsDNA library, 0.1% formaldehyde crosslink after washing; high values mean tight binding
# FLI1 = target: T1, FLI1 (Homo sapiens, UniProt Q01543 1-452); settings: protein: recombinant; tags: N-terminal GST; dsDNA, one strand shown
# T1 sequence: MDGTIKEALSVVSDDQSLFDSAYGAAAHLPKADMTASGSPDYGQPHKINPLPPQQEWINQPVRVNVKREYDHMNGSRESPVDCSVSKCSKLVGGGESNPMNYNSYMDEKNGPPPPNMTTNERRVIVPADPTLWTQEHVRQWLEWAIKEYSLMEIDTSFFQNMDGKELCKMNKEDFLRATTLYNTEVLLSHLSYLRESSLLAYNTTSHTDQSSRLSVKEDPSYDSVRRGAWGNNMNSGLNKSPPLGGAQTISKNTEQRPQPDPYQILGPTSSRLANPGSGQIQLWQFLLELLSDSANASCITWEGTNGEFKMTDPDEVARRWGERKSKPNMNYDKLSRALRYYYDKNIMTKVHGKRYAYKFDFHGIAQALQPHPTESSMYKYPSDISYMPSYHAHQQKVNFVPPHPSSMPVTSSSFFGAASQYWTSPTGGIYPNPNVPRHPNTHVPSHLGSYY
# How it was run: (§1)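 Pools were built from human transcription factors expressed in yeast as GST fusions, captured on glutathione beads and DNA-barcoded, along with a tag-only sample. Incubation with 200 nmole of a 16-mer random double-stranded DNA library lasted 30 min at room temperature in Tris/NaCl/DTT/glycerol buffer, and was followed by washing, 0.1% formaldehyde crosslinking, proximity ligation, PCR amplification and Illumina NextSeq500 sequencing. Binding signal is the quotient of each hexamer's read frequency for a factor and its frequency for the tag-only sample.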
# ELK1 = target: T2, ELK1 (Homo sapiens, UniProt P19419 1-428); settings: protein: recombinant; tags: N-terminal GST; dsDNA, one strand shown
# T2 sequence: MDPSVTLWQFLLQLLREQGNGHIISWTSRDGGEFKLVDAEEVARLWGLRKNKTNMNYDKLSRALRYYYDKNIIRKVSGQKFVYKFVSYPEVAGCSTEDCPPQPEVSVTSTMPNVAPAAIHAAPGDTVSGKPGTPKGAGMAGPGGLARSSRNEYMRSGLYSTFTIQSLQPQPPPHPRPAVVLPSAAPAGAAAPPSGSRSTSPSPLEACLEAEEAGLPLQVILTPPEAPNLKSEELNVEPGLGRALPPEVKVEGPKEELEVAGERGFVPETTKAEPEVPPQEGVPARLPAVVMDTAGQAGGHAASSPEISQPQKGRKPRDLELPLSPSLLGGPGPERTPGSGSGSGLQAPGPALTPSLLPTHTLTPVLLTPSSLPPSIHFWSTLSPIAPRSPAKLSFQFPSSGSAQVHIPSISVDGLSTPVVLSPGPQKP
# How it was run: as §1
# GABPA = target: T3, GABPA (Homo sapiens, UniProt Q06546 1-454); settings: protein: recombinant; tags: N-terminal GST; dsDNA, one strand shown
# T3 sequence: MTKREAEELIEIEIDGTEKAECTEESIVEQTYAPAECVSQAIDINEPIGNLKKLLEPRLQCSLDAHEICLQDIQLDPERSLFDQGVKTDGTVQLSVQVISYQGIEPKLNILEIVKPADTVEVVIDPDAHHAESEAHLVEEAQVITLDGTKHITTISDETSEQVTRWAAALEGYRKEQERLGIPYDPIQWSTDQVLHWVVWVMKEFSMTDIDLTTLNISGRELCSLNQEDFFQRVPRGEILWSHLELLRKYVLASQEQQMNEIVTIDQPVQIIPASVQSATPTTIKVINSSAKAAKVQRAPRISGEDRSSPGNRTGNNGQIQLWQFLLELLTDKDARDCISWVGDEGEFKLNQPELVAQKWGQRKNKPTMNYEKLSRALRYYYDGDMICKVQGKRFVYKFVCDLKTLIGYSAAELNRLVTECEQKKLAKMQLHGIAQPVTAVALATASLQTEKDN
# How it was run: as §1
# ERG = target: T4, ERG (Homo sapiens, UniProt P11308 1-479); settings: protein: recombinant; tags: N-terminal GST; dsDNA, one strand shown
# T4 sequence: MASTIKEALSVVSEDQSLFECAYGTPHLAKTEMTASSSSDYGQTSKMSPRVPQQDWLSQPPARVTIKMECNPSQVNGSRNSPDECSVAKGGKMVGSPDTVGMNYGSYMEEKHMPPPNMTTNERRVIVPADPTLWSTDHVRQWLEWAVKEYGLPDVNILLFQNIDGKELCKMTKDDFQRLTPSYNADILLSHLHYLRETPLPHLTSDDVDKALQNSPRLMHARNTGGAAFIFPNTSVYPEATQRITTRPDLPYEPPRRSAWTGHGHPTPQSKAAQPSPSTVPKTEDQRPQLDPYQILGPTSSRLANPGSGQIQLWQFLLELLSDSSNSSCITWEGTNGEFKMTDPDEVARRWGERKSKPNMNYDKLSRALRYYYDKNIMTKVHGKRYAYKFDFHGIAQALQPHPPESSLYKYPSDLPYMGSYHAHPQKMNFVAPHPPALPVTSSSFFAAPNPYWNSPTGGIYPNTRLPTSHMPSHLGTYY
# How it was run: as §1
# ELF1 = ELF1 (Homo sapiens, UniProt P32519 1-619); settings: protein: recombinant; tags: N-terminal GST; dsDNA, one strand shown
# Chain of ELF1 (P32519 whole entry): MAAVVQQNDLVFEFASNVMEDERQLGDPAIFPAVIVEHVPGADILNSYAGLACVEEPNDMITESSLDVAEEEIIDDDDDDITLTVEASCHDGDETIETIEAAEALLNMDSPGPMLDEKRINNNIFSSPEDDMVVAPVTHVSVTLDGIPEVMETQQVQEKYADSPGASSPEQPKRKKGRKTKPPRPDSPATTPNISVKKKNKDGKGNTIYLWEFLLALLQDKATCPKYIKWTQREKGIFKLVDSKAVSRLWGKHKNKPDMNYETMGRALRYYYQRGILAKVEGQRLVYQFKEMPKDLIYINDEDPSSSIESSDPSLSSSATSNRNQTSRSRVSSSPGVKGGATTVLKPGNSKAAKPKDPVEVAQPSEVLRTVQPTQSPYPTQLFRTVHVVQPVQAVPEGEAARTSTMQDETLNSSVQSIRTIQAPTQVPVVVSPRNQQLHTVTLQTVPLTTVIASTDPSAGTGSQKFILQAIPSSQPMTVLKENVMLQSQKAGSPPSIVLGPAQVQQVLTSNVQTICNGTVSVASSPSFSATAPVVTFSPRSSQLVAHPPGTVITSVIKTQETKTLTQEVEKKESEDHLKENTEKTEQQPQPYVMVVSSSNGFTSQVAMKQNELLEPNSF
# How it was run: as §1
# EHF = target: T5, EHF (Homo sapiens, UniProt Q9NZC4 1-300); settings: protein: recombinant; tags: N-terminal GST; dsDNA, one strand shown
# T5 sequence: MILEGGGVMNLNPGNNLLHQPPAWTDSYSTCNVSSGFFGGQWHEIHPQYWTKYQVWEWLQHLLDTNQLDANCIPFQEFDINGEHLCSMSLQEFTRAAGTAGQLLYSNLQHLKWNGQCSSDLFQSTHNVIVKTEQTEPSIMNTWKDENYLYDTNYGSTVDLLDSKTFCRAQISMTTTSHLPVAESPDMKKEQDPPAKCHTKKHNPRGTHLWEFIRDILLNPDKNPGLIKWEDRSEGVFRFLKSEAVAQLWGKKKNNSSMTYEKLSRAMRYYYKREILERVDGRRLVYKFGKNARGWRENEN
# How it was run: as §1
# SPI1 = SPI1 (Homo sapiens, UniProt P17947 1-270); settings: protein: recombinant; tags: N-terminal GST; dsDNA, one strand shown
# How it was run: as §1
# SPIB = SPIB (Homo sapiens, UniProt Q01892 1-262); settings: protein: recombinant; tags: N-terminal GST; dsDNA, one strand shown
# Chain of SPIB (Q01892 whole entry): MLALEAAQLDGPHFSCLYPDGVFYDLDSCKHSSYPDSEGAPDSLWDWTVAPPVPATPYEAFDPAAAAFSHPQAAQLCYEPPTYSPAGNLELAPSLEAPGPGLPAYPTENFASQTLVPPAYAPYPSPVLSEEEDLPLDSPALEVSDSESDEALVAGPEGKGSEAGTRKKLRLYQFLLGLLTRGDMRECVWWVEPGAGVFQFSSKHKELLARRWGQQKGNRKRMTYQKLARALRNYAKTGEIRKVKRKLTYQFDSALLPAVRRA
# How it was run: as §1
# ELK3 = target: T6, ELK3 (Homo sapiens, UniProt P41970 1-407); settings: protein: recombinant; tags: N-terminal GST; dsDNA, one strand shown
# T6 sequence: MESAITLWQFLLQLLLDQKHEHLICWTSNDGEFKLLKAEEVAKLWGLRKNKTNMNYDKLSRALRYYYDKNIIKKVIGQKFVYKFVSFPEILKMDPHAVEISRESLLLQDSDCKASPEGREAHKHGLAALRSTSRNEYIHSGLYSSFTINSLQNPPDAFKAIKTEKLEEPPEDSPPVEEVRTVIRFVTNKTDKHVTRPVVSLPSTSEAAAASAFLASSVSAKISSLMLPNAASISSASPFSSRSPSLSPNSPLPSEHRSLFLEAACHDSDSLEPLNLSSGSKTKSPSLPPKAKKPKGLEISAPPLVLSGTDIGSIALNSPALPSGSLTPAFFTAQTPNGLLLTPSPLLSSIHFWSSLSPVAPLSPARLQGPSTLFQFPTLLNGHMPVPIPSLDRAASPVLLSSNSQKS
# How it was run: as §1
# ETV5 = ETV5 (Homo sapiens, UniProt P41161 1-510); settings: protein: recombinant; tags: N-terminal GST; dsDNA, one strand shown
# Chain of ETV5 (P41161 whole entry): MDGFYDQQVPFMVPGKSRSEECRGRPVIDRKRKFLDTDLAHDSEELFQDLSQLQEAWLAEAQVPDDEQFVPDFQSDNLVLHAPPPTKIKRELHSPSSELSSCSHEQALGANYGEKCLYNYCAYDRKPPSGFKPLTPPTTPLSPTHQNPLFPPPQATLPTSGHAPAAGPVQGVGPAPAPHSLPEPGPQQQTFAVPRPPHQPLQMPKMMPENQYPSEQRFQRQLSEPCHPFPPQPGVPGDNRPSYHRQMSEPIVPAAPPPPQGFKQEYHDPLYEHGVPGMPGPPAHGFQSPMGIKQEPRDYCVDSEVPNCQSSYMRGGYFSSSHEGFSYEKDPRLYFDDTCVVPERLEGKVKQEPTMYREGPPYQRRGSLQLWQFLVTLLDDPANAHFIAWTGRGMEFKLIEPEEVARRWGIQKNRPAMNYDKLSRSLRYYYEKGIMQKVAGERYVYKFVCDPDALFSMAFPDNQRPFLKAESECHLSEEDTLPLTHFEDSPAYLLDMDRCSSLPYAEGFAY
# How it was run: as §1
# HSF1 = HSF1 (Homo sapiens, UniProt Q00613 1-529); settings: protein: recombinant; tags: N-terminal GST; chain copies: 3; dsDNA, one strand shown
# Chain of HSF1 (Q00613 whole entry): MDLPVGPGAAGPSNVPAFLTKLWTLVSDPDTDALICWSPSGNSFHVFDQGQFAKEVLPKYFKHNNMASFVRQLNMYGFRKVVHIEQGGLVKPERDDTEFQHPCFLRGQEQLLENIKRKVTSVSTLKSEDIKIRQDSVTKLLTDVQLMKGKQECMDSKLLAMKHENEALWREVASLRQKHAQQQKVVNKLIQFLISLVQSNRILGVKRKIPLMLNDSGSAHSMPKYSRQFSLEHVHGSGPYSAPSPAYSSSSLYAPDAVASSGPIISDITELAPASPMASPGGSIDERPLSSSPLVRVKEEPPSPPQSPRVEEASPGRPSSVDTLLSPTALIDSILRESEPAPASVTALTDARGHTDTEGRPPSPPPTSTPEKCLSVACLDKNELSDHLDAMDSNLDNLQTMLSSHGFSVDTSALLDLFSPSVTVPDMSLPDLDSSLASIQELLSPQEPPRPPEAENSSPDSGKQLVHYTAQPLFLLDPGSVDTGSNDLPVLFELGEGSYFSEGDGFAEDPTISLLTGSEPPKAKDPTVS
# How it was run: as §1
# SPIC = target: T7, SPIC (Homo sapiens, UniProt Q8N5J4 1-248); settings: protein: recombinant; tags: N-terminal GST; dsDNA, one strand shown
# T7 sequence: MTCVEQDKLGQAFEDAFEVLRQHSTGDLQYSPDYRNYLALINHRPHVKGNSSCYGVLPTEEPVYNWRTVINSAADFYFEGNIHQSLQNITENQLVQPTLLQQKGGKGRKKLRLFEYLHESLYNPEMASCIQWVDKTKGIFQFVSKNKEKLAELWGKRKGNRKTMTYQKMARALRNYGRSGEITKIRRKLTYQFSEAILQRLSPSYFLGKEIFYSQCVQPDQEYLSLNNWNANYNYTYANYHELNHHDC
# How it was run: as §1
# ELF4 = ELF4 (Homo sapiens, UniProt Q99607 1-663); settings: protein: recombinant; tags: N-terminal GST; dsDNA, one strand shown
# Chain of ELF4 (Q99607 whole entry): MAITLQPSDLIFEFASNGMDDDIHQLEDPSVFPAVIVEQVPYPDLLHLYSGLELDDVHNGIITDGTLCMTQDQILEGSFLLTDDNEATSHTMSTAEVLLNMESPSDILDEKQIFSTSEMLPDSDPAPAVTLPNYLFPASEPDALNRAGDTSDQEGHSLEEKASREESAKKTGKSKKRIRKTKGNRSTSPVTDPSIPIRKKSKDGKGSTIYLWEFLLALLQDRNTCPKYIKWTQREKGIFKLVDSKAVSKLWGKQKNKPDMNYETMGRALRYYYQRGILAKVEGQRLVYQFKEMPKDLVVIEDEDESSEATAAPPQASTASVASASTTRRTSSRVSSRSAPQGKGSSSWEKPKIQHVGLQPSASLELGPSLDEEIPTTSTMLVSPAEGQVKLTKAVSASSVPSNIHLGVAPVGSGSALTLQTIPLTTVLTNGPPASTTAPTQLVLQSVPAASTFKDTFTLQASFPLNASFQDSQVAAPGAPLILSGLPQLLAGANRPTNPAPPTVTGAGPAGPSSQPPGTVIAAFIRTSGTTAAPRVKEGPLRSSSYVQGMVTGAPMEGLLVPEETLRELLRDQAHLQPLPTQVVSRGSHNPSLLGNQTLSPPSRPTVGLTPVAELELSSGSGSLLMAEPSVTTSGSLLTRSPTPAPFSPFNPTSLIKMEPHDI
# How it was run: as §1
# ELK4 = target: T8, ELK4 (Homo sapiens, UniProt P28324-2 1-405); settings: protein: recombinant; tags: N-terminal GST; dsDNA, one strand shown
# T8 sequence: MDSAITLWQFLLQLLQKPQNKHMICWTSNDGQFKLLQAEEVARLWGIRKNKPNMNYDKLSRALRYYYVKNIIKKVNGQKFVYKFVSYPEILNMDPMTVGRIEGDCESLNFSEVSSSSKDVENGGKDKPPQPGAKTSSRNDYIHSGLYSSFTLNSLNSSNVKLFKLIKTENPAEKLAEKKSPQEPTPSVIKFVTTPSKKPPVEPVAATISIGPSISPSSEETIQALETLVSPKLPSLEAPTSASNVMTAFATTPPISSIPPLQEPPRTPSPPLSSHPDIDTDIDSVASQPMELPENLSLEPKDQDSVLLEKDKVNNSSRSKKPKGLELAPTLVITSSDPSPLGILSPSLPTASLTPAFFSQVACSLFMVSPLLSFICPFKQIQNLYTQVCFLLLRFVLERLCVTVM
# How it was run: as §1
# ETV2 = target: T9, ETV2 (Homo sapiens, UniProt O00321 1-342); settings: protein: recombinant; tags: N-terminal GST; dsDNA, one strand shown
# T9 sequence: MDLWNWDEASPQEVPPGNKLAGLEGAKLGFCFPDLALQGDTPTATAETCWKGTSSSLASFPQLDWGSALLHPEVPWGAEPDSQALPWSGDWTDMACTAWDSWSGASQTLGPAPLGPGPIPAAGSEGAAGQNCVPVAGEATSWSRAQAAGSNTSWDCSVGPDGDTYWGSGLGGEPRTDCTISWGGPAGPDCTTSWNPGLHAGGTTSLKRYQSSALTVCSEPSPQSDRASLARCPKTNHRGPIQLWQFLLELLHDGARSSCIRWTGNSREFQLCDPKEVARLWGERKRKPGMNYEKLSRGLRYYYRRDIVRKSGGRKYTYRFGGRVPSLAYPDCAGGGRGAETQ
# How it was run: as §1
# ELF3 = target: T10, ELF3 (Homo sapiens, UniProt P78545 1-371); settings: protein: recombinant; tags: N-terminal GST; dsDNA, one strand shown
# T10 sequence: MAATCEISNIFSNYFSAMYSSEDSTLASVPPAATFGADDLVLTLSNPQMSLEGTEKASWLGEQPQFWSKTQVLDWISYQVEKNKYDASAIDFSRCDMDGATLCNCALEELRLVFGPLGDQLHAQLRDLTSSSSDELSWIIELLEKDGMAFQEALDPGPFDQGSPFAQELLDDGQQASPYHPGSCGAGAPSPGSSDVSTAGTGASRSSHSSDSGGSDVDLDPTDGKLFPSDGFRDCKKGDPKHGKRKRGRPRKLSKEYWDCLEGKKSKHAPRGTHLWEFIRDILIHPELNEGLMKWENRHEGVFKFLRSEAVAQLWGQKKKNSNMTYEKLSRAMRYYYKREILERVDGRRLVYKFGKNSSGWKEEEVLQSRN
# How it was run: as §1
# ETV1 = ETV1 (Homo sapiens, UniProt P50549 1-477); settings: protein: recombinant; tags: N-terminal GST; dsDNA, one strand shown
# Chain of ETV1 (P50549 whole entry): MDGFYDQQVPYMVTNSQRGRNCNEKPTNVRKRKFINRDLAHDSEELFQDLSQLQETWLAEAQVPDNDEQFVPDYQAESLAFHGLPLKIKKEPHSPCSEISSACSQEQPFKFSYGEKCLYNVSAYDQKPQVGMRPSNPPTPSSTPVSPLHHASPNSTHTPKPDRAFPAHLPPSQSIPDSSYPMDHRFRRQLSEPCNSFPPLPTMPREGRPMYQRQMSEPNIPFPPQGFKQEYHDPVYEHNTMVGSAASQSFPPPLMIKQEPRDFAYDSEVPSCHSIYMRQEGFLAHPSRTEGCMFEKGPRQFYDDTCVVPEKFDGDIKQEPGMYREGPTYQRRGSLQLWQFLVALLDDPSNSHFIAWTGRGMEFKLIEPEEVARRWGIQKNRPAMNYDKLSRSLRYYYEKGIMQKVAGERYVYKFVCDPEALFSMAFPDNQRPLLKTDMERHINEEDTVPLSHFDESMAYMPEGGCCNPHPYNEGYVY
# How it was run: as §1
sequence,measurement,setting,value
TCCACG,binding signal,FLI1,"1.09 fold enrichment (6-mer frequency, TF over GST control)"
same,binding signal,ELK1,"1.08 fold enrichment (6-mer frequency, TF over GST control)"
same,binding signal,GABPA,"1.2 fold enrichment (6-mer frequency, TF over GST control)"
same,binding signal,ERG,"1.09 fold enrichment (6-mer frequency, TF over GST control)"
same,binding signal,ELF1,"1.09 fold enrichment (6-mer frequency, TF over GST control)"
same,binding signal,EHF,"1.06 fold enrichment (6-mer frequency, TF over GST control)"
same,binding signal,SPI1,"1.06 fold enrichment (6-mer frequency, TF over GST control)"
same,binding signal,SPIB,"1.11 fold enrichment (6-mer frequency, TF over GST control)"
same,binding signal,ELK3,"1.14 fold enrichment (6-mer frequency, TF over GST control)"
same,binding signal,ETV5,"1.04 fold enrichment (6-mer frequency, TF over GST control)"
same,binding signal,HSF1,"1.15 fold enrichment (6-mer frequency, TF over GST control)"
same,binding signal,SPIC,"1.15 fold enrichment (6-mer frequency, TF over GST control)"
same,binding signal,ELF4,"1.13 fold enrichment (6-mer frequency, TF over GST control)"
same,binding signal,ELK4,"1.13 fold enrichment (6-mer frequency, TF over GST control)"
same,binding signal,ETV2,"1.3 fold enrichment (6-mer frequency, TF over GST control)"
same,binding signal,ELF3,"1.02 fold enrichment (6-mer frequency, TF over GST control)"
same,binding signal,ETV1,"1.08 fold enrichment (6-mer frequency, TF over GST control)"
